Test results as given in PubChem BioAssay (EPA / NIEHS).
Calls of active or inactive are those of the source. The calls were made as follows: active = hit-call score of the fitted dose curve at least 0.9, where 1 is the maximum; inactive = score below 0.9.

What was measured:
[1] = APR_HepG2_NuclearSize_24hr: Apredica 24-hour HepG2 Assay for Nuclear Size (AID 2282907); conditions: high-content imaging, actives raise or lower the signal
Outline: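 Nuclear size from Hoechst 33342-stained, formaldehyde-fixed HepG2 nuclei imaged by high-content microscopy, after 24 h dosing at ten concentrations from 0.39 to 200 uM in 0.5% DMSO; gain or loss relative to DMSO baseline.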

[2] = APR_HepG2_CellLoss_24hr: Apredica 24-hour HepG2 Assay for Cell Loss (AID 2282908); conditions: high-content imaging;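 as to AC50: fit in both directions so a hit may be cell loss or gain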
Outline: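 Nuclei stained with Hoechst 33342 after formaldehyde fixation (3.7%) were imaged at 20x to count cells. Exposure lasted 24 hr, at ten concentrations from 0.39 to 200 uM in duplicate, with 0.5% v/v DMSO. Fit bidirectional, relative to DMSO.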

[3] = APR_HepG2_MicrotubuleCSK_24hr: Apredica 24-hour HepG2 Assay for Microtubule CSK Stabilty (AID 2282909); conditions: HepG2 microtubule cytoskeleton imaging, actives raise or lower the signal
Outline: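 Fixed HepG2 cells were stained for alpha-tubulin and imaged after 24 hr exposure to ten concentrations spanning 0.39–200 uM in 0.5% DMSO. Signal change was fitted in both directions relative to DMSO; taxol was the positive control.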

[4] = APR_HepG2_MitoticArrest_24hr: Apredica 24-hour HepG2 Assay for Mitotic Arrest (AID 2282910); conditions: high-content imaging, actives raise or lower the signal
Outline: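 HepG2, 24 hr dosing, 0.39–200 uM, 0.5% DMSO final. Formaldehyde-fixed, Triton-permeabilised, anti-phospho-histone H3 plus Hoechst. ArrayScan imaging at 20x; bidirectional fit vs DMSO baseline.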

[5] = APR_HepG2_MitoMembPot_24hr: Apredica 24-hour HepG2 Assay for Mitochondrial Membrane Potential (AID 2282911); conditions: imaging, actives raise or lower the signal
Outline: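 HepG2 human liver cells were exposed 24 hr to compounds at 0.39–200 uM (final DMSO 0.5% v/v) in duplicate. MitoTracker Red CMXRos (250 nM, 30 min) was loaded before formaldehyde fixation; fluorescence was imaged by ArrayScan HCS and fitted bidirectionally versus DMSO.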

[6] = APR_HepG2_MitoMass_24hr: Apredica 24-hour HepG2 Assay for Mitochondrial Mass (AID 2282912); conditions: high-content imaging, actives raise or lower the signal
Outline: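 Endpoint is MitoTracker Red CMXRos (250 nM, 30 min, pre-fixation) intensity from 20x high-content imaging, nuclei located by Hoechst. Human HepG2 cells received ten concentrations from 0.39 to 200 uM in 0.5% DMSO for 24 hr, duplicate wells. Bidirectional fit relative to DMSO.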

[7] = APR_HepG2_CellCycleArrest_72hr: Apredica 72-hour HepG2 Assay for Cell Cycle Arrest (AID 2282914); conditions: high-content imaging, actives raise or lower the signal
Outline: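 HepG2 cells were exposed to compounds at 0.39–200 uM (0.5% v/v DMSO final, duplicates) for 72 hr, fixed in 3.7% formaldehyde, permeabilized and stained with Hoechst 33342. Nuclear DNA content was quantified by high-content imaging; gain or loss of signal was fitted bidirectionally against DMSO.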

[8] = APR_HepG2_P-H2AX_72hr: Apredica 72-hour HepG2 Assay for H2AX Phosphorylation (AID 2282916); conditions: imaging, actives raise or lower the signal;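 also: phospho-histone H2A.x immunostain intensity per cell marking DNA damage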
Outline: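 Phospho-histone H2A.x immunofluorescence, multiplexed with Hoechst and c-Jun, quantified by high-content imaging. Compounds applied to HepG2 for 72 h across ten concentrations (0.39–200 uM, 0.5% DMSO), in duplicate; DMSO baseline.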

[9] = APR_HepG2_MitoMembPot_72hr: Apredica 72-hour HepG2 Assay for Mitochondrial Membrane Potential (AID 2282917); conditions: imaging, actives raise or lower the signal
Outline: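 HepG2 cells dosed 72 hr with compound at 0.39–200 uM in duplicate, 0.5% v/v DMSO final. Mitochondria stained with 250 nM MitoTracker Red CMXRos for 30 min before formaldehyde fixation, imaged by high-content fluorescence; bidirectional fit versus DMSO.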

[10] = APR_HepG2_MitoticArrest_72hr: Apredica 72-hour HepG2 Assay for Mitotic Arrest (AID 2282918); conditions: high-content imaging, actives raise or lower the signal
Outline: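 HepG2 cells were exposed for 72 hr to compound at 0.39–200 uM (10 concentrations, duplicate) in 0.5% v/v DMSO, fixed in 3.7% formaldehyde, immunostained for phospho-histone H3 with Hoechst 33342 and imaged by high-content fluorescence; bidirectional fits versus DMSO.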

[11] = APR_HepG2_MicrotubuleCSK_72hr: Apredica 72-hour HepG2 Assay for Microtubule CSK Stabilty (AID 2282919); conditions: HepG2 microtubule cytoskeleton, high-content imaging, actives raise or lower the signal
Outline: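 HepG2, 72 hr cmpd exposure, 0.39–200 uM (10 pts, duplicate), 0.5% DMSO. 3.7% formaldehyde fix, 0.5% Triton perm, anti-alpha-tubulin/Cy5 plus Hoechst. HCS fluorescence intensity; bidirectional fit vs DMSO baseline; taxol as positive control.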

[12] = APR_HepG2_P-H2AX_24hr: Apredica 24-hour HepG2 Assay for H2AX Phosphorylation (AID 2282920); conditions: high-content imaging, actives raise or lower the signal
Outline: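 HepG2 human liver cells were exposed for 24 hr to compounds at 0.39–200 uM in duplicate, with 0.5% v/v DMSO final. Fixed cells were immunostained for phospho-histone H2A.x plus Hoechst 33342, imaged by HCS fluorescence, and fitted bidirectionally against DMSO.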

[13] = APR_HepG2_StressKinase_72hr: Apredica 72-hour HepG2 Assay for Stress Kinase (AID 2282921); conditions: HepG2 stress kinase (phospho-c-Jun) imaging, actives raise or lower the signal
Outline: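 Stress kinase signal is phospho-c-Jun immunofluorescence (1:500 primary, Cy3 secondary) in fixed, permeabilized human HepG2 cells imaged at 20x. Exposure lasted 72 hr over ten concentrations from 0.39 to 200 uM, 0.5% DMSO, in duplicate. Bidirectional fit versus DMSO.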

[14] = APR_HepG2_StressKinase_24hr: Apredica 24-hour HepG2 Assay for Stress Kinase (AID 2282922); conditions: HepG2 stress kinase (phospho-c-Jun) imaging, actives raise or lower the signal
Outline: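 Read-out: phospho-c-Jun immunofluorescence (Cy3 secondary) quantified by high-content imaging at 20x, nuclei defined by Hoechst 33342. Human HepG2 liver cells dosed 24 hr, 0.39–200 uM, DMSO 0.5% v/v; gain or loss of signal fitted relative to DMSO.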

[15] = APR_HepG2_MitoMass_72hr: Apredica 72-hour HepG2 Assay for Mitochondrial Mass (AID 2282924); conditions: high-content imaging, actives raise or lower the signal;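 also: MitoTracker Red CMXRos stain intensity per cell imaged as mitochondrial mass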
Outline: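 Read-out: MitoTracker Red fluorescence intensity from automated imaging (20x, six fields per well) in human HepG2 liver cells. Dosing ran 72 hr, 0.39–200 uM, 0.5% DMSO; bidirectional curve fitting versus DMSO baseline.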

[16] = APR_HepG2_NuclearSize_72hr: Apredica 72-hour HepG2 Assay for Nuclear Size (AID 2282925); conditions: high-content imaging, actives raise or lower the signal
Outline: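 Read-out: nuclear diameter from Hoechst 33342 images (ArrayScan, 20x, six fields/well), via cell-cycle image analysis. HepG2 were dosed 0.39–200 uM for 72 hr in 0.5% DMSO. Bidirectional fit relative to DMSO.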

[17] = ATG_CRE_CIS: Attagene CIS-FACTORIAL HepG2 Assay for human cAMP Responsive Element (CRE) binding protein 3 (AID 2282926); conditions: HepG2 CRE cis-reporter, Attagene multiplexed mRNA; actives raise or lower the signal
Outline: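 Capillary electrophoresis of 6-FAM-labelled, HpaI-digested PCR products quantified reporter transcripts. These came from HepG2 transiently transfected with cis-element reporters and exposed to test chemicals for 24 hours, with DMSO defining baseline activity.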

[18] = APR_HepG2_p53Act_24hr: Apredica 24-hour HepG2 Assay for p53 Activation (AID 2282913); conditions: high-content imaging, actives raise or lower the signal;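 also: p53 protein immunofluorescence averaged per cell in HepG2 with Hoechst nuclei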
Outline: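 HepG2 cells exposed 24 hr to compounds at 0.39–200 uM (10 concentrations, duplicate), final DMSO 0.5% v/v. After formaldehyde fixation and Triton permeabilization, p53 was immunolabeled (sheep anti-p53, Cy5 secondary) with Hoechst 33342 nuclear counterstain, then imaged by high-content fluorescence microscopy.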

[19] = APR_HepG2_p53Act_72hr: Apredica 72-hour HepG2 Assay for p53 Activation (AID 2282923); conditions: high-content imaging, actives raise or lower the signal;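 also: average cellular p53 protein immunofluorescence intensity in HepG2 cells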
Outline: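 After 72 h with compound (ten points, 0.39 to 200 uM, final DMSO 0.5% v/v), fixed HepG2 cells were labelled with sheep anti-p53 and Hoechst 33342 and imaged; gain or loss versus DMSO scored.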

[20] = APR_HepG2_CellLoss_72hr: Apredica 72-hour HepG2 Assay for Cell Loss (AID 2282915); conditions: high-content imaging
Outline: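 HepG2 cells exposed 72 h to compound at 0.39–200 uM (10 concentrations, duplicate) in 0.5% DMSO. Fixed with 3.7% formaldehyde and Hoechst 33342-stained. Imaged at 20x; nuclear count gives cell number, fitted bidirectionally versus DMSO.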

Measured: AC50

CCOC(=O)C(C)Oc1ccc(Oc2cnc3cc(Cl)ccc3n2)cc1 (stereo not drawn)
inactive: [1] | [3] | [4] | [5] | [6] | [7] | [8] | [10] | [12] | [13] | [14] | [15] | [16] | [17]
active: [2] 58.5 µM | [9] 13.6 µM | [11] 95.1 µM

O=C(Nc1ccc([N+](=O)[O-])cc1Cl)c1cc(Cl)ccc1O
inactive: [1] | [5] | [8] | [13] | [14] | [19] | [15] | [16]
active: [2] 0.332 µM | [3] 0.672 µM | [4] 0.784 µM | [6] 2.63 µM | [18] 1.49 µM | [7] 0.463 µM | [9] 1.06 µM | [10] 0.238 µM | [11] 0.0444 µM | [12] 1.8 µM | [17] 0.506 µM

CCN(Cc1c(F)cccc1Cl)c1c([N+](=O)[O-])cc(C(F)(F)F)cc1[N+](=O)[O-]
inactive: [1] | [2] | [3] | [4] | [5] | [18] | [7] | [9] | [10] | [12] | [13] | [14] | [19] | [15] | [16] | [17]
active: [20] 33.5 µM | [11] 34.6 µM

CCOC(=O)NCCOc1ccc(Oc2ccccc2)cc1
active: [5] 56.2 µM | [20] 52.8 µM | [9] 78.2 µM | [11] 79.4 µM
inactive: [1] | [2] | [3] | [4] | [6] | [18] | [7] | [10] | [12] | [13] | [14] | [19] | [15] | [16] | [17]

CC1(C)C(C=C(Cl)Cl)C1C(=O)OCc1cccc(Oc2ccccc2)c1 (stereo not drawn)
inactive: [1] | [2] | [3] | [4] | [18] | [9] | [10] | [12] | [13] | [14] | [19] | [15] | [16] | [17]
active: [5] 100 µM | [7] 101 µM | [20] 62.3 µM | [11] 100 µM

O=C(O)c1ccccc1
inactive: [1] | [2] | [3] | [4] | [5] | [6] | [18] | [7] | [20] | [9] | [10] | [11] | [12] | [13] | [14] | [19] | [15] | [16] | [17]

O=C(O)C1(C(=O)Nc2ccc(Cl)cc2Cl)CC1
inactive: [1] | [2] | [3] | [4] | [5] | [6] | [18] | [7] | [9] | [10] | [11] | [12] | [13] | [14] | [19] | [15] | [16] | [17]
